Results as given in the supplement of paper PMC10849652.
Targets with a hit are over-represented here; the source holds about 8,800 in all. About 0.5% of all pairs of compound and target were hits.

What was measured:
Assay in all cases: log2 fold change, soluble protein after heating vs DMSO (PISA); higher = thermal stabilisation; K562 lysate, 10 uM; active = over 0.2 and 3.5 SD of the protein, either way, in both replicates (recomputed)
erlotinib = compound: C#Cc1cccc(Nc2ncnc3cc(OCCOC)c(OCCOC)cc23)c1 [erlotinib]
Procedure, shortened: (§1)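 Dounce homogenisation of K562 pellets in PBS pH 7.4 with 1 mM MgCl2 produced a crude extract, used at 1 mg/mL protein. Exposure to 10 μM compound lasted 30 min, and aliquots were then heated for 3 min across 48°C-58°C, pooled and brought to 0.5% NP-40 at 4°C. The supernatant after 21,000xg for 90 min was quantified by TMTpro 16plex LC-MS/MS with channel sums equalised. Duplicate values are given as log-two fold change in thermal stability relative to solvent controls.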

[1] = compound: C/C(=N\NC(=O)C1=CC(=CC=C1)S(=O)(=O)N2CCOCC2)/C3=C(C=CC(=C3)Cl)O
Procedure, shortened: as §1

[2] = compound: C1=CC(=CC=C1C2=NC3=C(N2)C=C(C=C3)C(=O)N)OC4=CC=C(C=C4)Cl
Procedure, shortened: as §1

[3] = compound: C1=CC2=C(C=CC(=C2)/C=C\3/C(=O)NC(=NCC4=CC=CS4)S3)N=C1
Procedure, shortened: as §1

[4] = compound: C1=CC2=NC=CN=C2C=C1/C=C/3\C(=O)NC(=O)S3
Procedure, shortened: as §1

[5] = compound: C1=CC=C2C(=C1)C3=NNC4=CC=CC(=C43)C2=O
Procedure, shortened: as §1

[6] = compound: C1CCN(C1)C(=O)NC2=CC=CC(=C2)NC3=NC=C(C(=N3)NCCC4=CN=CN4)Br
Procedure, shortened: as §1

[7] = compound: C1CN(CCC1(CC2=CC=C(C=C2)Cl)N)C3=NC=NC4=C3C=CN4
Procedure, shortened: as §1

ibrutinib = compound: C=CC(=O)N1CCC[C@@H](n2nc(-c3ccc(Oc4ccccc4)cc3)c3c(N)ncnc32)C1 [ibrutinib]
Procedure, shortened: as §1

[8] = compound: CC(=O)c1cnc2ccc(-c3cc(Cl)c(O)c(Cl)c3)nc2c1N[C@H]1CC[C@H](CN(C)C)CC1
Procedure, shortened: as §1

[9] = compound: CC(C)C1=C2N=C(C=C(N2N=C1)NCC3=CC=CC=C3)NCCCCCCN
Procedure, shortened: as §1

[10] = compound: CC1=C(C(CC(=O)N1)C2=CC=C(C=C2)C(F)(F)F)C(=O)NC3=C(C=C4C(=C3)C=NN4)F
Procedure, shortened: as §1

[11] = compound: CC1=C(C2=C(C=C1)C(=O)C3=CC=CC=C3N2CCCN)C
Procedure, shortened: as §1

[12] = compound: CC1=C(C=C(C=C1)NC(=O)C2=CC(=CC=C2)C(C)(C)C#N)NC3=CC4=C(C=C3)N=CN(C4=O)C
Procedure, shortened: as §1

[13] = compound: CC1=CC=C(C=C1)SC2=C3C=C(SC3=CN=C2)C(=O)N
Procedure, shortened: as §1

[14] = compound: C1=CC=C(C=C1)C2=NC(=C(N2)C3=CC=NC=C3)C4=CC(=C(C=C4)Cl)O
Procedure, shortened: as §1

IRAK-1-4 Inhibitor I = compound: C1COCCN1CCN2C3=CC=CC=C3N=C2NC(=O)C4=CC(=CC=C4)[N+](=O)[O-] [IRAK-1-4 Inhibitor I]
Procedure, shortened: as §1

ralimetinib = compound: CC(C)(C)Cn1c(N)nc2ccc(-c3[nH]c(C(C)(C)C)nc3-c3ccc(F)cc3)nc21 [ralimetinib]
Procedure, shortened: as §1

[15] = compound: CC(C)(O)CC(=O)NCCn1ccc2ncnc(Nc3ccc(Oc4cccc(C(F)(F)F)c4)c(Cl)c3)c21
Procedure, shortened: as §1

[16] = compound: CC1=C(C=C(C=C1)NC(=O)C2=CC(=CC=C2)N(C)C)NC(=O)C3=CC=C(C=C3)O
Procedure, shortened: as §1

Measured: log2 fold change

RXRB isoform 3 (UniProt P28702)
UniProt P28702, sequence (P28702 whole entry, looked up): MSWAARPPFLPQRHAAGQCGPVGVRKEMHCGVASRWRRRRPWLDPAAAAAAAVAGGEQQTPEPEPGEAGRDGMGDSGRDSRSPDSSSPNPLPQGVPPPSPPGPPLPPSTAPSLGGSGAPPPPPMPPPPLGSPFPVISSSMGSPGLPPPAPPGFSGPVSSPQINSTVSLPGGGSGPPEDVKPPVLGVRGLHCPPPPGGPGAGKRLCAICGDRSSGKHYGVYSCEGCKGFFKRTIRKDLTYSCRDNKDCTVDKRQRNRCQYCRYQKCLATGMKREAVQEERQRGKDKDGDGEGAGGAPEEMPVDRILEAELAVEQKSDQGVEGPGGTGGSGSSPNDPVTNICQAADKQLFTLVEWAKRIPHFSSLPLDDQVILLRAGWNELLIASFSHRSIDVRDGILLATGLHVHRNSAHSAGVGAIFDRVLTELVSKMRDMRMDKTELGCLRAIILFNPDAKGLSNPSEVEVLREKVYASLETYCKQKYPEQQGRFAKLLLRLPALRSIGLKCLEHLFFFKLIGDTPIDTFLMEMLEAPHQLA
inactive: erlotinib -0.025 | [1] 0.006 | [2] -0.038 | [3] -0.014 | [4] 0.051 | [5] -0.039 | [6] 0.011 | [7] -0.015 | ibrutinib 0.047 | [8] -0.037 | [9] 0.106 | [10] 0.026 | [11] -0.005 | [12] 0.011 | [13] -0.109

RCAN1 (UniProt P53805)
UniProt P53805, sequence (P53805 whole entry, looked up): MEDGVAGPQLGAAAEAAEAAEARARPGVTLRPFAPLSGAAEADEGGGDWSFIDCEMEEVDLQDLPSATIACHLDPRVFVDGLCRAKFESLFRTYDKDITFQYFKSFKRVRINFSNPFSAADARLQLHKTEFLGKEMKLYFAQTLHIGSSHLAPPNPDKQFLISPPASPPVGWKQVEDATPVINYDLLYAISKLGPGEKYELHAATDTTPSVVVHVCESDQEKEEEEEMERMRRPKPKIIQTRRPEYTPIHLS
inactive: erlotinib 0.06 | [1] -0.206 | [2] -0.033 | [3] -0.018 | [4] -0.04 | [14] 0.008 | [5] 0.045 | [6] -0.095 | [7] 0.016 | IRAK-1-4 Inhibitor I -0.024 | ibrutinib -0.019 | [8] 0.003 | ralimetinib -0.004 | [15] 0.012 | [9] 0.002 | [10] 0.026 | [11] -0.027 | [12] 0.085 | [16] -0.02 | [13] 0.02

RMC1 (UniProt Q96DM3)
UniProt Q96DM3, sequence (Q96DM3 whole entry, looked up): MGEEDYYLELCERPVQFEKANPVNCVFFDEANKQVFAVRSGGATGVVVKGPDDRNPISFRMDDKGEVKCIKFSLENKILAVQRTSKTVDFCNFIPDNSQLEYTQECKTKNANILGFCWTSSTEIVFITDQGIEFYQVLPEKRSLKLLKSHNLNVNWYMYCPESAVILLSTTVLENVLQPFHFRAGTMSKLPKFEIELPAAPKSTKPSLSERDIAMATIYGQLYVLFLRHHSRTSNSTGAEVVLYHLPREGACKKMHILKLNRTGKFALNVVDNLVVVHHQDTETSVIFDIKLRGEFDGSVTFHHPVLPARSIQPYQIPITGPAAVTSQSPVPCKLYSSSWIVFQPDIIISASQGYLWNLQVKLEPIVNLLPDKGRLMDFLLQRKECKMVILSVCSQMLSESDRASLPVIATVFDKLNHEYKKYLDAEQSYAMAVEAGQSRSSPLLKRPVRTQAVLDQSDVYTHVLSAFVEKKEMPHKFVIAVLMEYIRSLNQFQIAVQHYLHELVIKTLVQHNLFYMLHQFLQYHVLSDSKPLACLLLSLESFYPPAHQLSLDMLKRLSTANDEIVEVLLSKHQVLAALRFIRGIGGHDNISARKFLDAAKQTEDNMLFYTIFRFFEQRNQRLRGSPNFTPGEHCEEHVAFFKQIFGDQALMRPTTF
inactive: erlotinib 0.015 | [1] -0.056 | [2] 0.017 | [3] -0.06 | [4] 0.004 | [14] -0.008 | [5] -0.054 | [6] -0.001 | [7] 0.035 | IRAK-1-4 Inhibitor I 0.006 | ibrutinib -0.004 | [8] 0.018 | ralimetinib 0.03 | [15] -0.024 | [9] -0.001 | [10] -0.017 | [11] -0.018 | [12] 0.009 | [16] 0.005 | [13] 0.027

RPS18 (UniProt P62269)
inactive: erlotinib -0.021 | [1] -0.088 | [2] -0.007 | [3] -0.006 | [4] -0.004 | [14] -0.012 | [5] -0.007 | [6] 0.005 | [7] 0.004 | IRAK-1-4 Inhibitor I 0.047 | ibrutinib -0.016 | [8] 0.01 | ralimetinib -0.006 | [15] -0.02 | [9] 0.008 | [10] -0.037 | [11] -0.1 | [12] 0 | [16] -0.006 | [13] -0.012

RASA2 (UniProt Q15283)
UniProt Q15283, sequence (Q15283 whole entry, looked up): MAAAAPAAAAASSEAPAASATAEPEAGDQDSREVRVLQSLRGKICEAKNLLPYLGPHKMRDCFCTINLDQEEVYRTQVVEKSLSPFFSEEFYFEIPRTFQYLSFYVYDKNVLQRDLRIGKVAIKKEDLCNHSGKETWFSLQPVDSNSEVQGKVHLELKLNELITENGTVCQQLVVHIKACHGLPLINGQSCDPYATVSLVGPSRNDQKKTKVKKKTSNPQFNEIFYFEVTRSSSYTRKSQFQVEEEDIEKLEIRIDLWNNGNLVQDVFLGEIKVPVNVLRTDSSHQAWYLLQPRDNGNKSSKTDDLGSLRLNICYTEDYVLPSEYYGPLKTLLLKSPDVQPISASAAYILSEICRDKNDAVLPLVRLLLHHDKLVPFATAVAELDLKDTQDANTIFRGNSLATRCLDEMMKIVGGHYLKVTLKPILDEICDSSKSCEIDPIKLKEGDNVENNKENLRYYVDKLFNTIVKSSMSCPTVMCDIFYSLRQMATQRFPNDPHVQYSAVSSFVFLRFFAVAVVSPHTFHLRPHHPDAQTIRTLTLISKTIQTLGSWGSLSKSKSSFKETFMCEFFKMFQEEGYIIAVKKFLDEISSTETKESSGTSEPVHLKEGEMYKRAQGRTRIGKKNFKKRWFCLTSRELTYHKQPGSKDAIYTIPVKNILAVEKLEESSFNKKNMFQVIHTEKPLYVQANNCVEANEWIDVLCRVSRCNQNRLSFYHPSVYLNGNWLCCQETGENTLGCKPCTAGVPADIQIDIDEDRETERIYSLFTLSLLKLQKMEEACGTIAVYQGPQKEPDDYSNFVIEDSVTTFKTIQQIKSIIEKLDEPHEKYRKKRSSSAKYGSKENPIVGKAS
inactive: erlotinib 0.016 | [1] -0.001 | [2] -0.054 | [3] -0.071 | [4] -0.028 | [14] 0.018 | [5] -0.069 | [6] -0.024 | [7] 0.028 | IRAK-1-4 Inhibitor I -0.003 | ibrutinib 0.034 | [8] -0.011 | ralimetinib 0.006 | [15] -0.038 | [9] 0.014 | [10] 0.023 | [11] 0.004 | [12] 0.033 | [16] 0.019 | [13] -0.013

RDH10 (UniProt Q8IZV5)
UniProt Q8IZV5, sequence (Q8IZV5 whole entry, looked up): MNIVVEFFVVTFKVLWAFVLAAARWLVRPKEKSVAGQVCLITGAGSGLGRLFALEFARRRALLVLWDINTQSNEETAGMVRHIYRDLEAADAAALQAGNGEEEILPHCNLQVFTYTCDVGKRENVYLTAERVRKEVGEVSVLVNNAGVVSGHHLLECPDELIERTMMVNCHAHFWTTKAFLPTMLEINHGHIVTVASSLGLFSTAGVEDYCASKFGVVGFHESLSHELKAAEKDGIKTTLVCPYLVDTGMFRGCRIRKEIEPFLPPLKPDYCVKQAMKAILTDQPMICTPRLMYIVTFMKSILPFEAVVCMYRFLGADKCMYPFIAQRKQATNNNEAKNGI
inactive: erlotinib 0.043 | [1] 0.001 | [2] -0.019 | [3] 0.087 | [4] -0.028 | [14] -0.022 | [5] -0.013 | [6] 0.024 | [7] -0.023 | IRAK-1-4 Inhibitor I 0.001 | ibrutinib 0.016 | [8] -0.015 | ralimetinib 0.04 | [15] -0.013 | [9] 0.03 | [10] -0.007 | [11] -0.033 | [12] -0.045 | [16] -0.034 | [13] -0.016

RPL28 (UniProt P46779)
inactive: erlotinib -0.012 | [1] -0.104 | [2] 0.006 | [3] -0.009 | [4] -0.037 | [14] 0.019 | [5] 0.016 | [6] -0.003 | [7] 0 | IRAK-1-4 Inhibitor I -0.02 | ibrutinib -0.026 | [8] -0.011 | ralimetinib -0.003 | [15] -0.005 | [9] 0.006 | [10] -0.038 | [11] -0.066 | [12] -0.021 | [16] 0.012 | [13] 0.026

RNF149 (UniProt Q8NC42)
UniProt Q8NC42, sequence (Q8NC42 whole entry, looked up): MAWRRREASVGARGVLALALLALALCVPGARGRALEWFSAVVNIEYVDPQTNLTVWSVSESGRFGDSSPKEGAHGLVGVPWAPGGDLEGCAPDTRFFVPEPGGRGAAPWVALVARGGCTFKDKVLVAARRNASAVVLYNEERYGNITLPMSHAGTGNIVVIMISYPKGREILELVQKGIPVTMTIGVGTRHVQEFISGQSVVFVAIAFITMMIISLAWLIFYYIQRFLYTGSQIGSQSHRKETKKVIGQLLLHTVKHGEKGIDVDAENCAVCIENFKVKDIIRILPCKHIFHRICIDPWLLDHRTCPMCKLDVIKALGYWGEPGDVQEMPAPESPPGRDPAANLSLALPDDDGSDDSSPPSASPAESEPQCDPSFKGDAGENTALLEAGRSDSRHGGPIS
inactive: erlotinib -0.044 | [1] -0.03 | [2] 0.003 | [3] -0.046 | [4] 0.135 | [14] -0.021 | [5] -0.031 | IRAK-1-4 Inhibitor I 0.068 | ibrutinib 0.04 | [8] 0.023 | ralimetinib 0.044 | [15] -0.041 | [9] -0.005 | [10] -0.021 | [11] 0.001 | [12] -0.014 | [16] 0.113 | [13] 0.06
